From ChEMBL document CHEMBL1157539, “Thousands of chemical starting points for antimalarial lead identification” (Nature, 2010) come the findings set out here.

What all share (type): functional
The test system of assay [1] is Plasmodium falciparum. In words: GSK_TCMDC: Inhibition of Plasmodium falciparum 3D7 in whole red blood cells, using parasite LDH activity as an index of growth. Test compounds present at 2uM.
Assay [2] concerns Plasmodium falciparum. In words: GSK_TCMDC: Inhibition of Plasmodium falciparum Dd2 in whole red blood cells, using parasite LDH activity as an index of growth. Test compounds present at 2uM.
A further assay deals with HepG2. As to the kind of experiment: GSK_TCMDC: Percent inhibition of human HepG2 cell line. Test compounds present at 10uM.

For `Nc1nc(Nc2cccc(Cl)c2)ncc1C(=O)NCc1ccncc1`, the results for the Inhibition in the assay with Plasmodium falciparum [1], in the assay on Plasmodium falciparum [2] and in the assay on HepG2 were 98%, 29% and 3%, respectively.
On to `O=C1c2ccccc2C(=O)N1c1ccc(S(=O)(=O)N2CCOCC2)cc1`, for which the results for the Inhibition in the assay with Plasmodium falciparum [1], in the assay with Plasmodium falciparum [2] and with HepG2 were 94%, 0% and 0%, respectively.
Take `NC1CCN(c2nc(NCCCc3ccc(O)cc3)nc(NCc3cccc4ccccc34)n2)CC1.O=C(O)C(F)(F)F`: the Inhibition in the assay with Plasmodium falciparum [1] stood at 100%; in the assay with Plasmodium falciparum [2], 2%; in the assay with HepG2, 12%.
Taken in the same sequence, the figures for `COc1ccc(Nc2nccc(NCC(O)c3ccc(C(F)(F)F)cc3)n2)cc1` (stereo not drawn) were 98%, 54% and 6%.
`CCc1ccc(C2CCN(CCCCNC(=O)c3ccc(NC(=O)c4ccc(Cl)cc4)cc3)CC2)c(OCCO)c1`: the values for the Inhibition in the assay with Plasmodium falciparum [1], in the assay on Plasmodium falciparum [2] and with HepG2 were 98%, 100% and 94%, respectively.
As to `O=C(NCCN1CCCC1)c1ccc(-c2ccc(-c3nc4cc(C(F)(F)F)ccc4[nH]3)s2)cc1`, the Inhibition in the assay on Plasmodium falciparum [1] came to 97%; in the assay on Plasmodium falciparum [2], 65%; with HepG2 it was 31%.
Consider `COc1ccc2ncc(F)c([C@H](O)CN3CCC(NCc4ccc5c(c4)NC(=O)CO5)CC3)c2c1.Cl`, for which the Inhibition in the assay with Plasmodium falciparum [1] was found to be 100%; with Plasmodium falciparum [2] it was 100%; in the assay on HepG2, 16%.
`Cl.N=c1n(Cc2ccccc2)c2ccccc2n1CC(O)c1ccc(Cl)c(Cl)c1` (stereo not drawn): the Inhibition with Plasmodium falciparum [1] was found to be 95%; with Plasmodium falciparum [2] it was 98%; with HepG2, 40%.
In the same order, the values of `Cc1cc(OCCCN2CCC(NS(=O)(=O)c3ccc(Cl)c(Cl)c3)CC2)c2ccccc2n1` are 96%, 35% and 11%.
Regarding `COc1ccc2nccc(NCC3(O)CCC(NCc4ccc5c(n4)NC(=O)CS5)CC3)c2n1.Cl` (stereo not drawn), the Inhibition in the assay with Plasmodium falciparum [1] is 100%; in the assay with Plasmodium falciparum [2], 23%; in the assay on HepG2 it was 16%.
As for `CN1CCC[C@@H](Oc2cc3c(cc2Br)CCN3C(=O)Nc2ccc(-c3ccncc3)c(Cl)c2)C1`, the Inhibition in the assay on Plasmodium falciparum [1] was 99%; in the assay with Plasmodium falciparum [2] it was 64%; in the assay on HepG2, 26%.
As to `CS(=O)(=O)Nc1ccc2[nH]cc(C3CCN(CC(O)C4CCN(C(=O)/C=C/c5ccc(Cl)c(Cl)c5)CC4)CC3)c2c1.O=C(O)C(F)(F)F` (stereo not drawn), the figures for the Inhibition with Plasmodium falciparum [1], in the assay with Plasmodium falciparum [2] and with HepG2 were 100%, 0% and 28%, respectively.
Consider `CC1CC(NCCCNc2cc(=O)c3ccccc3[nH]2)c2c(Cl)c(Cl)cc(Cl)c21` (stereo not drawn), for which the results for the Inhibition in the assay on Plasmodium falciparum [1], in the assay with Plasmodium falciparum [2] and in the assay with HepG2 were 87%, 52% and 6%, respectively.
On to `O=[N+]([O-])c1ccc(C=NNc2nc3ccccc3[nH]2)cc1`, for which the Inhibition is reported as 100% in the assay on Plasmodium falciparum [1], 98% in the assay on Plasmodium falciparum [2] and 11% in the assay on HepG2.
As for `Cc1nc(-c2cccc3c(NC(=O)N4CCc5cc6nccc(N7CCN(C)CC7)c6cc54)cccc23)no1.Cl`, the Inhibition amounted to 100% in the assay on Plasmodium falciparum [1], 97% in the assay on Plasmodium falciparum [2] and 45% with HepG2.
In the same order, the values of `Cc1cccc2nc(-c3cccc(-c4ccc(NC(=O)Nc5ccc6c(c5)OCO6)cc4)c3)[nH]c12` are 100%, 86% and 80%.
Regarding `COc1cc(NC2=C(c3ccccc3)C(=O)c3ccccc32)ccn1`, the Inhibition with Plasmodium falciparum [1] is given as 96%; in the assay on Plasmodium falciparum [2], 96%; with HepG2, 7%.
Consider `Cc1cc(Nc2ccncc2)n2nc(C)c(-c3ccccc3Cl)c2n1`, for which the Inhibition worked out at 99% in the assay on Plasmodium falciparum [1], 93% in the assay on Plasmodium falciparum [2] and 2% in the assay with HepG2.
For the compound `CC(=O)Nc1ccc([N+](=O)[O-])c2c(Br)cccc12`, the Inhibition was determined as 100% with Plasmodium falciparum [1], 0% in the assay with Plasmodium falciparum [2] and 0% in the assay with HepG2.
With `CCC[C@@H]([C@@H](CC1CCCCC1)C(=O)N[C@H](C(=O)Nc1nccs1)C(C)(C)SCCNC(=O)OCc1ccccn1)N(O)C=O`, the Inhibition with Plasmodium falciparum [1] stood at 99%; with Plasmodium falciparum [2], 96%; with HepG2, 17%.
Taken in the same sequence, the figures for `CC[C@H](NC(=O)c1c(N)c(-c2sccc2Cl)nc2ccccc12)c1ccccc1` were 99%, 92% and 0%.
On to `CCOC(=O)c1c[nH]c2c(sc3cc(OC)ccc32)c1=O`, for which the Inhibition was determined as 96% with Plasmodium falciparum [1], 93% with Plasmodium falciparum [2] and 0% in the assay with HepG2.
In the same order, the values of `O=C(CCn1cncn1)N1CCCC(c2[nH]c3ccccc3c2-c2ccncc2)C1` (stereo not drawn) are 97%, 79% and 1%.
For `O=C(/C=C/c1ccc(C(F)(F)F)cc1)NCCCCCN1CCCN(C(=O)Nc2ccc(F)c(Cl)c2)CC1`, the Inhibition with Plasmodium falciparum [1] is on record as 100%; in the assay with Plasmodium falciparum [2], 33%; in the assay with HepG2, 33%.
With `COc1ccc(-c2ccc(NC(=O)c3cccc(Cl)c3)c(F)c2)cc1CN1CCCN(C)CC1.O=C(O)C(F)(F)F`, the Inhibition is given as 100% with Plasmodium falciparum [1], 42% in the assay with Plasmodium falciparum [2] and 43% in the assay with HepG2.
Turning to `CCC(N)(C#Cc1ccc(-c2c(C)[nH]c(C)c(Br)c2=O)cc1)CC`, the Inhibition is given as 97% in the assay on Plasmodium falciparum [1], 96% in the assay with Plasmodium falciparum [2] and 0% with HepG2.
For `O=C(Nc1ccc(F)cc1)NC1CCN(c2ccnc3ccccc23)C1.O=C(O)C(F)(F)F` (stereo not drawn), the results for the Inhibition with Plasmodium falciparum [1], with Plasmodium falciparum [2] and with HepG2 were 92%, 2% and 9%, respectively.
Take `CCOC(=O)CN(c1ccc(Br)cc1OCCOc1cc(Br)ccc1N(CC(=O)OCC)C(C)C(=O)OCC)C(C)C(=O)OCC` (stereo not drawn): the Inhibition stood at 94% in the assay on Plasmodium falciparum [1], 6% in the assay on Plasmodium falciparum [2] and 0% in the assay on HepG2.
Turning to `O=c1ccc2ccc(F)cc2n1CCN1CCC(NCc2ccc(-c3ccccn3)s2)CC1`, the Inhibition with Plasmodium falciparum [1] was determined as 98%; with Plasmodium falciparum [2], 30%; in the assay with HepG2, 0%.
On to `CC(C)c1sc(N2CCN(C)CC2)nc1C(=O)NCCc1ccc(Br)cc1.O=C(O)C(F)(F)F`, for which the Inhibition was 89% with Plasmodium falciparum [1], 60% in the assay with Plasmodium falciparum [2] and 0% with HepG2.
Take `COc1cccc(CNC[C@@H](O)[C@H](Cc2ccccc2)NC(=O)c2cc(C(C)C)cc(N3CCCC3=O)c2)c1`: the figures for the Inhibition in the assay on Plasmodium falciparum [1], in the assay on Plasmodium falciparum [2] and in the assay on HepG2 were 95%, 61% and 1%, respectively.
As to `O=C(Nc1ccc(C(F)(F)F)cc1)c1ccc(S(=O)(=O)NC2CCCN(CC3CCCCC3)C2)cc1.O=C(O)C(F)(F)F` (stereo not drawn), the Inhibition with Plasmodium falciparum [1] is listed as 99%; in the assay with Plasmodium falciparum [2] it was 0%; in the assay with HepG2, 45%.
Take `COc1ccc(CN2CCC(NCc3cccc(-n4ccnc4)c3)CC2)cc1.O=C(O)C(F)(F)F`: the Inhibition with Plasmodium falciparum [1] is 100%; in the assay with Plasmodium falciparum [2] it was 93%; in the assay on HepG2, 10%.
For `CN(C)CCCN1CCN(C(=O)c2cccc(-c3noc(C(F)(F)F)n3)c2)CC1`, the values for the Inhibition in the assay on Plasmodium falciparum [1], in the assay with Plasmodium falciparum [2] and with HepG2 were 92%, 60% and 0%, respectively.
In the same order, the values of `CN(C)CCCNCc1ccc(-c2ccc(CNCCc3ccccc3)cc2)cc1.O=C(O)C(F)(F)F` are 100%, 87% and 61%.
For the compound `C=CCc1cc(C2CCN(CCCCNC(=O)c3ccc(-c4ccc(C#N)cc4)cc3)CC2)c(OCC(N)=O)c2c1CCCC2`, the figures for the Inhibition in the assay with Plasmodium falciparum [1], in the assay with Plasmodium falciparum [2] and in the assay on HepG2 were 100%, 92% and 43%, respectively.
With `COc1cc(C(=O)NCCCN2CCN(c3cccc(Cl)c3)CC2)ccc1-c1cc2cc(Cl)c(Cl)cc2[nH]1`, the figures for the Inhibition with Plasmodium falciparum [1], in the assay on Plasmodium falciparum [2] and in the assay on HepG2 were 100%, 86% and 35%, respectively.
With `O=C(O)C(F)(F)F.c1ccc(CN2CCC(NCc3ccccc3-c3cccc(CNCc4ccc5c(c4)OCO5)c3)CC2)cc1`, the Inhibition in the assay on Plasmodium falciparum [1] stood at 100%; in the assay with Plasmodium falciparum [2], 69%; in the assay with HepG2 it was 37%.
With `COc1ccccc1CCNc1nc(C)cc(N[C@@H](CC(C)C)C(=O)NCc2cccs2)n1.O=C(O)C(F)(F)F`, the Inhibition is listed as 96% in the assay on Plasmodium falciparum [1], 31% with Plasmodium falciparum [2] and 20% with HepG2.
Consider `CCCCc1cc(NCc2ccncc2)nc(Nc2ccc(OC)cc2)n1`, for which the Inhibition in the assay with Plasmodium falciparum [1] is given as 93%; in the assay with Plasmodium falciparum [2], 22%; in the assay with HepG2, 11%.
Taken in the same sequence, the figures for `c1cncc(Oc2ccc(Nc3ccnc4cc(-c5cccc(CN6CCOCC6)c5)ccc34)cc2)c1` were 100%, 100% and 14%.
As to `COc1ccc2nc(-c3ccccc3)cc(N/N=C/c3ccc([N+](=O)[O-])o3)c2c1`, the Inhibition in the assay on Plasmodium falciparum [1] was 100%; with Plasmodium falciparum [2], 99%; in the assay with HepG2, 90%.
For `O=C(Nc1ccc2c(c1)CCN2C1CCN(Cc2csc3ccccc23)C1)c1ccco1` (stereo not drawn), the Inhibition was found to be 95% in the assay on Plasmodium falciparum [1], 95% with Plasmodium falciparum [2] and 0% in the assay with HepG2.
For the compound `O=[N+]([O-])c1cccc(-c2ccc(C=NNc3cc(N4CCCC4)nc(N4CCCC4)n3)o2)c1`, the results for the Inhibition with Plasmodium falciparum [1], in the assay with Plasmodium falciparum [2] and with HepG2 were 100%, 67% and 0%, respectively.
Regarding `Oc1cc2c(cc1CN1CCN(Cc3ccccc3F)CC1)CCC2`, the Inhibition worked out at 98% in the assay with Plasmodium falciparum [1], 94% in the assay on Plasmodium falciparum [2] and 2% in the assay on HepG2.
Taken in the same sequence, the figures for `COc1cccc(CN2CCCN(Cc3cccc(NC(=O)c4cc5ccccc5s4)c3)CC2)c1.O=C(O)C(F)(F)F` were 89%, 16% and 17%.
Turning to `CCOc1ccc(C2CCN(CCCCNC(=O)c3ccc(NC(=O)c4ccc(Cl)cc4)cc3)CC2)c(Cl)c1`, the values for the Inhibition with Plasmodium falciparum [1], in the assay on Plasmodium falciparum [2] and in the assay with HepG2 were 100%, 96% and 32%, respectively.
Consider `Clc1ccc(OCc2ccccc2)c(-c2nc(-c3nc4ccc(Cl)cc4[nH]3)cs2)c1`, for which the Inhibition in the assay on Plasmodium falciparum [1] is listed as 99%; in the assay with Plasmodium falciparum [2] it was 60%; in the assay with HepG2, 0%.
Regarding `COc1cc2nc(N3CCN(C(=O)c4ccco4)CC3)nc(NCc3ccccc3)c2cc1OC`, the Inhibition stood at 100% with Plasmodium falciparum [1], 99% in the assay with Plasmodium falciparum [2] and 16% in the assay with HepG2.
In the same order, the values of `COc1cccc(CN2CCCN(Cc3cccc(NC(=O)c4ccc(-c5ccccc5)cc4)c3)CC2)c1.O=C(O)C(F)(F)F` are 86%, 8% and 35%.
Turning to `Cc1cc(N2CCCC2)nc(Nc2ccc(NC(=O)COc3ccccc3)cc2)n1`, the Inhibition worked out at 100% with Plasmodium falciparum [1], 86% in the assay with Plasmodium falciparum [2] and 43% with HepG2.

As usually defined, the Inhibition is how much of the control response was suppressed.
